Measurements taken from PubChem BioAssay (NCI).
The panel holds about 83,000 compounds, 20% with a hit somewhere; the sample as a whole holds those more often.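 Method: cells in 96-well plates; compound added at one concentration; 48 h incubation; percent growth measured; values under 10 scored active.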 A number with no mark means an inactive call. Active and inactive are the calls of the source.

What follows are molecules tested on HL-60(TB) leukemia (assay: NCI-60 one-dose screen, 48 h (100 = growth as untreated, 0 = no growth, -100 = all killed)). Conditions: 10 µM unless noted.
In the case of `Cc1cccc(C)c1Nc1nnc(-c2c[nH]c3ccccc23)o1`, the growth is reported as 97.2%.
In the case of `C/C(=N\Nc1ccc(S(N)(=O)=O)cc1)c1cnn(-c2cc(=O)[nH]c3ccc(Br)cc23)c1C`, the growth is reported as 84.7%.
In the case of `CCN(C(=O)CN1C(=O)/C(=C/c2ccco2)SC1=S)C1CCS(=O)(=O)C1` (stereo not given), the growth is reported as 92.4%.
`O=C1NC(=O)/C(=C/c2ccccc2OCc2cc3ccccc3nc2Cl)S1` showed a growth of 99%.
Work on `CC(=O)c1cc(C(=O)N2c3ccccc3Sc3ccccc32)n2ccc(C)cc12` yielded a growth of 33.3%.
For `C#CCOc1cc(N(CC)CC)ccc1C(C(=O)NC(C)(C)C)N(C(=O)C1CCc2cc(F)ccc2O1)c1cc(C)cc(C)c1` (stereo not given), the growth was 7.34% (active).
In the case of `O=C(CSc1nnc(-c2ccc(-c3nc4ccc(Cl)cc4[nH]3)cc2)o1)Nc1ccc(Cl)cc1`, the growth is reported as 4.27% (active).
Molecule `N/C(=N\c1nc2ccccc2s1)NC(=O)Nc1c(Cl)cccc1Cl` has a growth of 17.9%.
For `C=C1CCC2C3(C)COC(c4c(F)cccc4F)OC3CCC2(C)C1C/C=C1/C(=O)OCC1O` (stereo not given), the growth was 6.75% (active).
Molecule `Cc1ccc(C(=O)Nc2ccc(-n3c(C)nc4c(cnn4-c4ccccc4)c3=O)cc2)cc1` has a growth of 51.4%.
Work on `Brc1ccc(N/N=C/c2c[nH]c3ccccc23)nc1` yielded a growth of 13.2%.
`CCOc1ccc(-c2cc(-c3cc(C(C)C)c(O)cc3C)nn2-c2ccc(S(N)(=O)=O)cc2)cc1` was tested, and the growth was 9.77% (active).
`COc1ccc(C2c3sc4ccc(C)cc4c3Oc3nc(N)nc(N)c32)cc1` (stereo not given) showed a growth of 84.8%.
With `[2H]C([2H])([2H])Oc1ccc2ncc(C#Cc3cncc(C(=O)Nc4ccc(CN5CCN(C)CC5)c(C(F)(F)F)c4)c3)n2n1` the growth was -60.4% (active).
With `Cc1ccc(Cc2cnc(NC(=O)c3ccc(/C=C4\SC(=S)N(C)C4=O)cc3)s2)cc1` the growth was 18%.
With `Cn1cc(-c2cc(N)n3nc(-c4c[nH]c5ccccc45)cc3n2)c2cc(Br)ccc21` the growth was -18.3% (active).
`Cc1nn(-c2ccccc2)c2nc(C)n(C(=O)N/N=C/c3ccccc3)c(=O)c12` was tested, and the growth was 104%.
In the case of `COc1cc2oc(-c3cccc(C(=O)Nc4ccc(Cl)cc4)c3)cc(=O)c2c(OCCNC(=O)[C@H](CO)NC(=O)OC(C)(C)C)c1OC`, the growth is reported as -32.5% (active).
`CCOc1ccc2[nH]c(=O)c(C(c3nnnn3CC3CCCO3)N3CCN(Cc4ccccc4)CC3)cc2c1` (stereo not given) gave a growth of 149%.
`NS(=O)(=O)c1cccc(Nc2nc(SCC(=O)c3ccc(F)cc3)nc3ccccc23)c1` was tested, and the growth was 6.93% (active).
In the case of `C=C[C@@]12CN3CC[C@]1(O)[C@@](C(=O)OC)(CO2)c1[nH]c2ccccc2c1C3`, the growth is reported as 20.5%.
`COc1cccc(NC(=O)c2ccc(NC(=O)CCl)s2)c1` was tested, and the growth was -28.2% (active).
For `O=C(N/N=C/c1ccc(-c2cccc([N+](=O)[O-])c2)o1)c1[nH]c2ccc(Br)cc2c1-c1ccccc1`, the growth was -36.5% (active).
For `COc1cc(NC(=O)CSc2nnc(-c3ccc4nc(-c5ccc(Cl)cc5)[nH]c4c3)o2)cc(OC)c1OC`, the growth was 56.6%.
With `O=c1[nH]c2ccccc2cc1CSc1nccc(-c2ccc3ccccc3c2)n1` the growth was 50.7%.
`O=C1/C(=C/c2cnc(-c3ccccc3)s2)SC(=S)N1Cc1ccc2c(c1)OCO2` showed a growth of 69%.
`CC(C)C[C@H](NC(=O)CNC(=O)C[C@H]1O[C@@H]2OC3(C)CC[C@H]4[C@H](C)CC[C@@H]([C@H]1C)[C@@]24O3)B(O)O` was tested, and the growth was 3.8% (active).
For `C#CCN(C)CCCOc1ccc(N(CC)C(=O)c2cc(C(C)C)c(O)cc2O)cc1Cl`, the growth was -63.8% (active).
`COc1ccc([C@H]2C(C(=O)c3ccc(Cl)cc3)C3(N[C@@H]2c2ccccc2)C(=O)Nc2ccc(Cl)cc23)cc1` (stereo not given in full) was tested, and the growth was 11.5%.
Molecule `O=C(NNc1ccccc1)n1c(=O)c2ccccc2c(=O)n1-c1ccccc1` has a growth of 82.7%.
With `CC1=C2C(=C[C@@](C)(COCOCCCl)[C@@H]2O)C(=O)[C@](C)(O)C12CC2` the growth was -31.8% (active).
`O=C(c1ccc(Cl)cc1)C1[C@H](c2ccccc2Br)[C@@H](c2ccccc2)NC12C(=O)Nc1ccc(Cl)cc12` (stereo not given in full) was tested, and the growth was 32%.
Work on `Nc1nnc(-c2cncc(Br)c2)c(-c2c[nH]c3ccc(Br)cc23)n1` yielded a growth of 36.7%.
Work on `COC(=O)c1cc(C(=O)C(C)(C)C)n2c3ccccc3c3ccccc3c12` yielded a growth of 90.4%.
With `O=C(O)c1ccc(-c2ccc(/C=N/NC(=O)c3[nH]c4ccc(Br)cc4c3-c3ccccc3)o2)cc1` the growth was -18.5% (active).
